{"source": "PubChem BioAssay (NCATS)", "note": "“And” between values parts separate entries of the source, which are not always exact repeats. Identical values can stand only once. Inconclusive results are not listed. Entries that show only a call come without a potency. The source made the active and inactive calls. The call rests on the fitted dose curve; in most records, active means well fitted inhibition curve with a large enough effect; inconclusive means small, poorly fitted or top-dose-only effect; inactive means flat fitted curve, though single readings scatter. Potency means the concentration at half of the fitted maximal effect."}
{"target": "Voltage-gated inwardly rectifying potassium channel KCNH2 (Homo sapiens) (UniProt Q12809)", "sequence (Q12809 whole entry, looked up)": "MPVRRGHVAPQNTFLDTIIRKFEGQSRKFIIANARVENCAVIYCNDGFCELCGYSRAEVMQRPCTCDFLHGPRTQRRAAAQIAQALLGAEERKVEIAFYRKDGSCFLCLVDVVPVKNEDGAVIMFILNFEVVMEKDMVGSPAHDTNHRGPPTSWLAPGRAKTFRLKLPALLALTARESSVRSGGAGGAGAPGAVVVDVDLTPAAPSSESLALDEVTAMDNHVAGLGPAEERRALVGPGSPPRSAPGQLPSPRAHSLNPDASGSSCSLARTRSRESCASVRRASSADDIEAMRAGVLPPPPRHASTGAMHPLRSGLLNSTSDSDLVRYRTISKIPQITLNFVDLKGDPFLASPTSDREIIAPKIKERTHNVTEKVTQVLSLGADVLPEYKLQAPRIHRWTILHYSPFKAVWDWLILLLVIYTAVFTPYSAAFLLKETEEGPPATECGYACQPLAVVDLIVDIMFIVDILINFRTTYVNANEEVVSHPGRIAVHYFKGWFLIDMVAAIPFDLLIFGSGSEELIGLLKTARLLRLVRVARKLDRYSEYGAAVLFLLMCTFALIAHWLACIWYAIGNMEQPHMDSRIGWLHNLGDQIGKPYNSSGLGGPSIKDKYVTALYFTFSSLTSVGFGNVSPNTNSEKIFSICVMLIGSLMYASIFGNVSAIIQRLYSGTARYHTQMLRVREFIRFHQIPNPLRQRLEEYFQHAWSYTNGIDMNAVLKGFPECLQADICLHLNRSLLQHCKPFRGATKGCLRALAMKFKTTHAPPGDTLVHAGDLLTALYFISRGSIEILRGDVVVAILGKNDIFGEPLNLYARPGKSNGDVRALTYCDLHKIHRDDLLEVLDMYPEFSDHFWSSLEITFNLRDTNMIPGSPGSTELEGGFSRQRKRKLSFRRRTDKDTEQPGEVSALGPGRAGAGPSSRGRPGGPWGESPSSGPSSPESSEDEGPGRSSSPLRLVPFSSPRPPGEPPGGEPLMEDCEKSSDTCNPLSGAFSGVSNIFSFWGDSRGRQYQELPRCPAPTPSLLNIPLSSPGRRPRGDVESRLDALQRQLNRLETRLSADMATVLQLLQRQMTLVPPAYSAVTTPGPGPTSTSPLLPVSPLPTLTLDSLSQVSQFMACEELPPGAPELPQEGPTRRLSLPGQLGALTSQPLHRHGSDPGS", "test": "qHTS Assay for Small Molecule Inhibitors of the Human hERG Channel Activity (AID 588834);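 further: lower thallium flux fluorescence means stronger hERG block; nearly all actives have a fitted effect of over 50% in size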", "conditions": "U2OS BacMam hERG, FluxOR thallium flux fluorescence; series mostly up to 46.1 µM", "description": "NIH Chemical Genomics Center [NCGC]\nNational Institutes of Environmental Health Sciences [NIEHS]\nNational Toxicology Program [NTP]\nWe have developed a 1536-well cell-based assay for quantitative high throughput screening (qHTS) to determine in vitro hERG channel blockage as a measure of cardio toxicity with small molecules. This particular assay uses the U2OS cell line which is derived from human osteosarcoma.\nNCGC Assay Protocol Summary:\nHERG assay (FluxORTM thallium flux assay) was initially developed by Invitrogen/Molecular Probes, and then miniaturized into 1536-well plate in a homogeneous format by NCGC. This assay measures the activity of potassium channel using thallium dye (FluxOR) flux as surrogate measurement for potassium into the cells with a FDSS-7000 kinetic plate reader (Hamamatsu Corp., Hamamatsu City, Japan). The hERG ion channel is transduced into mammalian cells (U2OS) using a baculovirus (Bacmam) construct harboring the hERG K+ ion channel. So far we screened LOPAC1280 library (Sigma), the NTP collection of 1408 compounds, and the NCGC Pharmaceutical Collection (NPC), in which many well defined HERG blockers are present. The rank order potencies of many of these compounds are similar to that of other HERG assays (membrane potential, Rb+ flux, patch clamp, etc). This quick and homogeneous assay is also found to be sensitive, specific, and robust.\nUsing the FluxORTM thallium flux assay, the activity of potassium channel using thallium dye (FluxOR) flux as surrogate measurement for potassium into the cells was measured in the U2OS cell line transduced with hERG K+ ion channel using a baculovirus (Bacmam) using Opti-MEM medium (Invitrogen) containing 2% fetal calf serum (FCS, HyCone) following loading buffer addition, compound treatment for around 10 minutes and finally adding stimulation buffer. The assay was performed in black clear Kalypsys 1536-well plates. In the screen, Astemizole was used as positive controls. Library compounds were measured for their ability to cause hERG channel blockage in the cell line, as reflected by a decrease in fluorescence intensity, in a concentration-dependent manner. […] AC50 values were determined from concentration-response data modeled with the standard Hill equation.\nqHTS protocol for hERG-U2OS cellular assay\n[Step] [Parameter] [Value] [Description]\n1. Day 1: Replace medium in 70-80% confluent T225 flask with 2.5 mL of hERG-BacMam virus plus 12.5 mL of phosphate buffered saline (PBS) (corresponding roughly to a multiplicity of infection ratio of 100 virus particles/cell)\n2. Incubation: 4 hrs @ room Temperature in Dark\n3. Reagent; Remove virus; wash once with 25 ml DPBS\n4. Reagent; 35 ml culture medium\n5. Incubation; 37 °C overnight\n6. Day2: Reagent; 3 uL; 2000 U2OS cells/well\n7. Time; 4 hr; 37 °C incubation\n8. Loading buffer; 1 uL; 0.7X;\n9. Incubation: 1hr @ RT in Dark.\n12. Time; 10min; 37 °C incubation\n13. Read fluorescence Intensity on FDSS for 10 Sec with 1 sec interval\n14. Reagent; 1 uL; stimulation buffer\n15. Read fluorescence Intensity on FDSS for 2 min with 1 sec interval\n16. Detection; Fluorescence Intensity; FDSS"}
{"compound": "Clc1cccc(Cl)c1NC1=NCCN1", "Potency": "inactive"}
{"compound": "c1ccc([C@H]2CN3CCSC3=N2)cc1", "Potency": "inactive"}
{"compound": "Cc1cc2c(C(C)C)c(O)c(O)c(C=O)c2c(O)c1-c1c(C)cc2c(C(C)C)c(O)c(O)c(C=O)c2c1O", "Potency": "inactive"}
{"compound": "CC(C)(C)NCC(O)c1ccc(O)c(CO)c1", "note": "(stereo not given)", "Potency": "inactive"}
{"compound": "Cc1c(C)c2c(c(C)c1O)CCC(C)(COc1ccc(CC3SC(=O)NC3=O)cc1)O2", "note": "(stereo not given)", "Potency": "inactive"}
{"compound": "O=C1CCC(N2C(=O)c3ccccc3C2=O)C(=O)N1", "note": "(stereo not given)", "Potency": "inactive"}
{"compound": "N[C@@H]1CONC1=O", "Potency": "inactive"}
{"compound": "CCOC(=O)C1=C[C@]2(CC)CCCN3CCc4c(n1c1ccccc41)[C@@H]32", "Potency": "141 nM (active) and 31.6 nM (active)"}
{"compound": "NNCCc1ccccc1", "Potency": "inactive"}
{"compound": "O=NN(CCCl)C(=O)NCCCl", "Potency": "inactive"}
{"compound": "Cc1oncc1C(=O)Nc1ccc(C(F)(F)F)cc1", "Potency": "inactive"}
{"compound": "O=C1CCc2cc(OCCCCc3nnnn3C3CCCCC3)ccc2N1", "Potency": "inactive"}
{"compound": "CC(c1cc2ccccc2s1)N(O)C(N)=O", "note": "(stereo not given)", "Potency": "inactive"}
{"compound": "Nc1nc2[nH]cc(CCc3ccc(C(=O)N[C@@H](CCC(=O)O)C(=O)O)cc3)c2c(=O)[nH]1", "Potency": "inactive"}
{"compound": "CNC[C@H](O)c1cccc(O)c1", "Potency": "inactive"}
{"compound": "NC(=O)c1cnccn1", "Potency": "inactive"}
{"compound": "COc1ccc2nc(S(=O)Cc3ncc(C)c(OC)c3C)[nH]c2c1", "note": "(stereo not given)", "Potency": "inactive"}
{"compound": "O=c1[nH]cnc2[nH]ncc12", "Potency": "inactive"}
{"compound": "Cn1cnc([N+](=O)[O-])c1Sc1ncnc2nc[nH]c12", "Potency": "inactive"}
{"compound": "CCCc1nc2c(C)cc(-c3nc4ccccc4n3C)cc2n1Cc1ccc(-c2ccccc2C(=O)O)cc1", "Potency": "inactive"}
{"compound": "Nc1ccc(S(=O)(=O)Nc2ccnn2-c2ccccc2)cc1", "Potency": "inactive"}
{"compound": "C1COC(NC(C2CC2)C2CC2)=N1", "Potency": "inactive"}
{"compound": "NCCc1ccc(O)c(O)c1", "Potency": "inactive"}
{"compound": "CCC(C)N(C)C(=O)c1cc2ccccc2c(-c2ccccc2Cl)n1", "note": "(stereo not given)", "Potency": "inactive"}
{"compound": "NS(=O)(=O)c1cc2c(cc1Cl)NC=NS2(=O)=O", "Potency": "inactive"}
{"compound": "CC(C)NCC(O)COc1ccc(COCCOC(C)C)cc1", "note": "(stereo not given)", "Potency": "inactive"}
{"compound": "CCc1ccc(CCOc2ccc(CC3SC(=O)NC3=O)cc2)nc1", "note": "(stereo not given)", "Potency": "inactive"}
{"compound": "Cc1cnc(NC(=O)C2=C(O)c3ccccc3S(=O)(=O)N2C)s1", "Potency": "inactive"}
{"compound": "NC[C@H](O)c1ccc(O)c(O)c1", "Potency": "inactive"}
{"compound": "Cc1[nH]c(=O)c(C#N)cc1-c1ccc2nccn2c1", "Potency": "inactive"}
{"compound": "OC(CN1CCC(Cc2ccc(F)cc2)CC1)c1ccc(Cl)cc1", "note": "(stereo not given)", "Potency": "0.0178 µM (active)"}
{"compound": "N#Cc1ccc(C(c2ccc(C#N)cc2)n2cncn2)cc1", "Potency": "inactive"}
{"compound": "C#Cc1cccc(Nc2ncnc3cc(OCCOC)c(OCCOC)cc23)c1", "Potency": "inactive"}
{"compound": "CC(C[N+](C)(C)C)OC(N)=O", "note": "(stereo not given)", "Potency": "inactive"}
{"compound": "CC(C)(Sc1ccc(CCN(CCCCC2CCCCC2)C(=O)NC2CCCCC2)cc1)C(=O)O", "Potency": "inactive"}
{"compound": "N=c1nc(N2CCCCC2)cc(N)n1O", "Potency": "inactive"}
{"compound": "CC(=O)Oc1ccccc1C(=O)O", "Potency": "inactive"}
{"compound": "Cc1cn[nH]c1", "Potency": "inactive"}
